Results: PubChem BioAssay (NCI)
Compounds without any hit were thinned out: in the full panel of roughly 83,000, 20% have a hit.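 Method: cells in 96-well plates; compound added at one concentration; 48 h incubation; percent growth measured; values under 10 scored active.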 Calls of active or inactive are those of the source.

Legend:
Assay in all cases: NCI-60 one-dose screen, 48 h (100 = growth as untreated, 0 = no growth, -100 = all killed)
Details in all cases: 10 µM unless noted
[1] = tested on: DU-145 prostate
[2] = tested on: K-562 leukemia
[3] = tested on: MALME-3M melanoma
[4] = tested on: MDA-MB-231 breast
[5] = tested on: RXF 393 renal
[6] = tested on: SF-268 CNS
[7] = tested on: SF-295 CNS
[8] = tested on: SF-539 CNS
[9] = tested on: UACC-257 melanoma
[10] = tested on: M14 melanoma
[11] = tested on: HCT-15 colon
[12] = tested on: HT29 colon
[13] = tested on: SNB-75 CNS
[14] = tested on: SNB-19 CNS
[15] = tested on: U251 CNS
[16] = tested on: PC-3 prostate
[17] = tested on: SK-MEL-5 melanoma
[18] = tested on: UACC-62 melanoma
[19] = tested on: LOX IMVI melanoma
[20] = tested on: SK-MEL-28 melanoma

Measured: growth

Nc1ccc(Cl)cc1
inactive: [1] 102% | [2] 100% | [3] 104% | [4] 104% | [5] 105% | [6] 104% | [7] 99.2% | [8] 96.6% | [9] 86.4% | [10] 99.5% | [11] 100% | [12] 97.5% | [13] 88.3% | [14] 103% | [15] 96.9% | [16] 86% | [17] 99.7% | [18] 101% | [19] 92.8% | [20] 109%

COC(=O)[C@@H](C)C[C@H](Cc1ccccc1)NC(=O)c1nc([C@@H](C[C@H](C(C)C)N(C)C(=O)[C@@H](NC(=O)[C@H]2CCCCN2C)C(C)C)OC(C)=O)sc1C(C)C
active: [1] -0.426% | [2] 7.38% | [4] 2.67% | [7] -1.35% | [8] -22.2% | [10] -26.6% | [11] 5.69% | [12] 1.52% | [13] -0.49% | [15] 6.19% | [17] -57.3% | [19] 9.2%
inactive: [3] 57.5% | [5] 23.7% | [6] 22.1% | [9] 50.7% | [14] 27.7% | [16] 21.2% | [18] 29.4% | [20] 49.1%

CC(=O)O[C@H](C[C@H](C(C)C)N(C)C(=O)[C@@H](NC(=O)[C@H]1CCCCN1C)C(C)C)c1nc(C(=O)N[C@@H](Cc2ccccc2)C[C@H](C)C(=O)O)c(C)s1
inactive: [1] 21.8% | [2] 14% | [3] 58.5% | [4] 23.5% | [5] 53.9% | [6] 29.7% | [7] 15.9% | [9] 46.3% | [11] 16.5% | [13] 49.6% | [14] 38.5% | [16] 21.3% | [18] 48.1% | [19] 26.6%
active: [8] 4.22% | [10] 6.5% | [12] 3.99% | [15] 8.94% | [17] -33.1%

CCCCCCCCCCCCCCCCCCOc1ccccc1COP(=O)(O)OOCC[N+](C)(C)C
inactive: [6] 10.6% | [7] 27.2% | [9] 11.5% | [11] 41.2% | [20] 21.4%
active: [1] 9.26% | [2] 1.4% | [3] -12.3% | [4] -40.7% | [5] -64.7% | [8] 7.74% | [10] -29.1% | [12] -11.4% | [13] -4.01% | [14] -13.9% | [15] -58.8% | [16] -25.5% | [17] -72.9% | [18] -11.5% | [19] -88.1%

C[C@@H]1CCC2[C@@H](C)[C@H](OC(=O)CCC(=O)NCCNC(=O)Cc3cc(=O)oc4cc(N(C)C)ccc34)O[C@@H]3O[C@]4(C)CC[C@@H]1C23OO4 (stereo partly drawn)
active: [11] 7.81% | [19] -7.91%
inactive: [1] 94% | [2] 13.6% | [3] 49.6% | [4] 77% | [5] 61.7% | [6] 56.7% | [7] 41.8% | [8] 55.4% | [9] 59.1% | [10] 38.4% | [12] 26.4% | [13] 60.9% | [14] 65% | [15] 34.4% | [16] 19.1% | [17] 33.2% | [18] 31.7%

O=C1C2C(C(=O)[N]1[Hg][c]1ccccc1)C1(Cl)C(Cl)=C(Cl)C2(Cl)C1(Cl)Cl (stereo not drawn)
inactive: [7] 67.8% | [8] 10.3% | [14] 25.9%
active: [1] -86.6% | [2] 4.39% | [3] -78.4% | [4] -2.38% | [5] -98.6% | [6] -66.4% | [9] -67.8% | [10] -82.3% | [11] -89.1% | [12] -45% | [13] -64.1% | [15] -65.9% | [16] -57.4% | [17] -16.6% | [18] -3.49% | [19] -82.8%

N#CCCNc1ccccc1
inactive: [1] 116% | [2] 98.3% | [3] 120% | [4] 111% | [5] 106% | [6] 97.7% | [7] 101% | [8] 98.1% | [9] 118% | [10] 112% | [11] 111% | [12] 108% | [13] 88.6% | [14] 116% | [15] 103% | [16] 96.9% | [17] 107% | [18] 117% | [19] 106%

N#C[Se]CCN1C(=O)c2ccccc2C1=O
inactive: [1] 35.1% | [2] 26.1% | [3] 17.7% | [4] 55.9% | [6] 20.2% | [8] 33.4% | [10] 25.5% | [11] 53.2% | [12] 13.9% | [14] 38% | [15] 27.4% | [16] 41.8% | [18] 22.7%
active: [5] -9.88% | [7] 6.62% | [9] 7.13% | [13] 2.39% | [17] 1.73% | [19] 5.83%

C[N+](C)(C)Cc1cc(Cl)ccc1O
inactive: [1] 108% | [2] 99.9% | [3] 93.2% | [4] 109% | [5] 110% | [6] 106% | [7] 108% | [8] 102% | [9] 96.5% | [10] 94.8% | [11] 91.8% | [12] 97.5% | [13] 99.3% | [14] 118% | [15] 98.7% | [16] 99.8% | [17] 93.1% | [18] 102% | [19] 99%

CC[CH2][Sn]([Cl])([Cl])[CH2]CC
inactive: [1] 106% | [2] 30.6% | [3] 21% | [4] 81.6% | [5] 51.1% | [6] 83.2% | [7] 96.1% | [8] 80.4% | [9] 67% | [10] 83.4% | [11] 83.1% | [12] 103% | [13] 55.9% | [14] 88.9% | [15] 39.2% | [16] 103% | [17] 86.4% | [18] 60% | [19] 27.6%

NC1CC2CCCCC2CC1(O)c1ccccc1 (stereo not drawn)
inactive: [1] 103% | [2] 92.4% | [3] 96.1% | [4] 99.8% | [5] 101% | [6] 102% | [7] 114% | [8] 99.1% | [9] 98% | [10] 100% | [11] 102% | [12] 102% | [13] 80.9% | [14] 103% | [15] 96.4% | [16] 92.8% | [17] 102% | [18] 105% | [19] 91.9% | [20] 111%

O=C1N[C@@H]2[C@@H](O)[C@@H](O)[C@H](O)C[C@H]2c2cc3c(c(O)c21)OCO3
active: [1] -19.1% | [2] 1.86% | [3] -48.7% | [4] -27.9% | [5] -37.3% | [6] -4.43% | [7] -11.5% | [8] -29.7% | [9] -21.8% | [10] -81.7% | [11] 1.81% | [12] -14.9% | [13] -25.3% | [14] -8.68% | [15] -10.5% | [16] -8.66% | [17] -72.7% | [18] -48.3% | [19] -48.8%

CC[C@H](C)[C@@H]([C@@H](CC(=O)N1CCC[C@H]1[C@H](OC)[C@@H](C)C(=O)N[C@H](C)[C@@H](O)c1ccccc1)OC)N(C)C(=O)[C@@H](NC(=O)[C@@H](NC)C(C)C)C(C)C
inactive: [1] 10.5% | [2] 11% | [3] 55.6% | [4] 16.9% | [5] 46% | [6] 39% | [7] 10.8% | [9] 65.7% | [11] 17.2% | [13] 39% | [14] 45.4% | [16] 29.1% | [18] 47.3% | [19] 19.6%
active: [8] -13.9% | [10] 1.24% | [12] 3.65% | [15] 6.43% | [17] -37.6%

Nc1ncnc2n[nH]nc12
inactive: [1] 57% | [2] 59.6% | [3] 55.1% | [4] 74.9% | [5] 75.8% | [6] 81% | [7] 53.5% | [8] 86.8% | [9] 58.1% | [10] 39.8% | [11] 63.4% | [12] 79.7% | [13] 90.6% | [14] 93.5% | [15] 70.1% | [16] 64.5% | [17] 72.5% | [18] 46.7% | [19] 43.9%

CN1CC(=O)N(O)C1(C)c1cccnc1 (stereo not drawn)
inactive: [1] 115% | [2] 99.4% | [3] 102% | [4] 113% | [5] 106% | [6] 106% | [7] 96.4% | [8] 98.3% | [9] 98.9% | [10] 105% | [11] 96.9% | [12] 97.8% | [13] 88.5% | [14] 105% | [15] 102% | [16] 95.8% | [17] 101% | [18] 104% | [19] 97.3%

CC(C)=CCC[C@H](C(=O)O)[C@@H]1CC[C@]2(C)C3=C(CC[C@@]12C)[C@@]1(C)CC[C@H](O)C(C)(C)[C@@H]1CC3
inactive: [1] 110% | [2] 70.4% | [3] 106% | [4] 103% | [5] 104% | [6] 101% | [7] 94.6% | [8] 93.2% | [9] 88.9% | [10] 85.9% | [11] 97.7% | [12] 91% | [13] 90.1% | [14] 97.1% | [15] 94.5% | [16] 84.8% | [17] 103% | [18] 96.1% | [19] 102%
